Test results taken from PubChem BioAssay (NCATS).
“And” between values parts separate entries of the source, which are not always exact repeats. Equal entries are not always repeated. Results filed as inconclusive are left out. Entries that show only a call come without a potency. The source made the active and inactive calls. Unless noted, the call rests on the fitted dose curve; in most records, active means well fitted curve in the direction sought with a large enough effect; inconclusive means small, poorly fitted or top-dose-only effect, or another doubt; inactive means no such curve, though single readings can be large; an effect the other way counts as inactive or inconclusive.

Tests used:
[1] = Cell Viability - NIH 3T3 (AID 541); conditions: NIH 3T3 cell viability, qHTS; activity change, negative = cytotoxicity: at 92.2 µM (top of the series);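 further: cells exposed to compound for 40 hours; nearly all actives have a fitted effect of over 25% in size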
Outline: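 Cells seeded at 1000/well, rested 5 hr at 37 °C, then dosed and incubated 40 hr at 37 °C. CellTiter-Glo added, 20 min room temperature, luminescence read. AC50 by Hill fit.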

[2] = Cell Viability - LYMP2-005 (AID 967)
Outline: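 qHTS viability screen in LYMP2-005 cells: 24 h at 37 C with compound, ATP luminescence via CellTiter-Glo, AC50 from Hill curves.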

[3] = biological target: Estrogen receptor (Homo sapiens) (UniProt P03372); assay: qHTS assay for small molecule antagonists of estrogen receptor alpha signaling (AID 588513; active means well fitted curve in the direction sought with a large enough effect in the signal ratio, with a control signal flat, not every such curve was filed as active; the % refers to the signal ratio)
Sequence of Estrogen receptor (Homo sapiens) (P03372 whole entry, looked up): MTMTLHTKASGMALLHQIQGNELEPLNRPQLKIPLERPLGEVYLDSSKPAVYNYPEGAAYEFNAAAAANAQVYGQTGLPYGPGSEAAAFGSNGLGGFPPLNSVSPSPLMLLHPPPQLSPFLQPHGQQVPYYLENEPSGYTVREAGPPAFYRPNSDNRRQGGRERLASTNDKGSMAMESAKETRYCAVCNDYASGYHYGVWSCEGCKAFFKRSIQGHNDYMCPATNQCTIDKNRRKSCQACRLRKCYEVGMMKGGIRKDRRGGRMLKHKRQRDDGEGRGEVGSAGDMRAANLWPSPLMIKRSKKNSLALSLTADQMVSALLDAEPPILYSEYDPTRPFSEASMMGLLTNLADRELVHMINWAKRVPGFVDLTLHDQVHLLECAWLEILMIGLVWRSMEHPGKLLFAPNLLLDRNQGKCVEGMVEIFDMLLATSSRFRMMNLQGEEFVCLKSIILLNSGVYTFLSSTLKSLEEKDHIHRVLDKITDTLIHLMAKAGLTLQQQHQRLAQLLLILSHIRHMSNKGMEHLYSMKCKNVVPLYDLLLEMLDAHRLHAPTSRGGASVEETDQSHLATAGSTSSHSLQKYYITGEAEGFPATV
Outline: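 Cells were plated at 5000/well and incubated 4 h at 37 C. Compounds were added as 1:2 dilution series, duplicates. 17-beta-estradiol (0.5nM final) was added for 18 h before CCF4 detection.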

[4] = biological target: Estrogen receptor (Homo sapiens) (UniProt P03372); assay: qHTS assay for small molecule agonists of estrogen receptor alpha signaling (AID 588514; calls by dose curve; further: nearly all actives have a fitted effect of over 70% in size; further: potency means the concentration at half of the fitted maximal effect)
Outline: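 Efficacy is expressed against 20 nM 17-beta-estradiol (100%) and DMSO basal (0%); EC50 from Hill equation. Assay: beta-lactamase reporter in ER-alpha-UAS-bla HEK 293 cells, 18 h compound incubation, CCF4 detection.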

[5] = biological target: Bile acid receptor (Homo sapiens) (UniProt Q96RI1); assay: qHTS assay for small molecule agonists of farnesoid X receptor signaling (AID 588527; calls by dose curve); conditions: HEK293T FXR-UAS-bla, beta-lactamase ratio, 16 h; stronger effect = higher value
Sequence of Bile acid receptor (Homo sapiens) (Q96RI1 whole entry, looked up): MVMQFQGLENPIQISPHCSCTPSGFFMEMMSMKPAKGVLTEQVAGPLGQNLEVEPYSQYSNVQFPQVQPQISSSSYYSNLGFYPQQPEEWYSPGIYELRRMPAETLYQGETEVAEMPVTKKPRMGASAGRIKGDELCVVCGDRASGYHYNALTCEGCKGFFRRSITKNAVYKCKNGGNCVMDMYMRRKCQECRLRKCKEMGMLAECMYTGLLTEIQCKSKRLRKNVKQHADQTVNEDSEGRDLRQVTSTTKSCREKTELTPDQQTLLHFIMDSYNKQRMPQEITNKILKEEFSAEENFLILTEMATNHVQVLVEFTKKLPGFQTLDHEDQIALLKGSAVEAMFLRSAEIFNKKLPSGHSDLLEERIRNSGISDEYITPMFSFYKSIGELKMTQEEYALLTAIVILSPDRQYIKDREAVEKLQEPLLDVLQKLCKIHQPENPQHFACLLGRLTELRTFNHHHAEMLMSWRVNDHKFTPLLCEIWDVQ
Outline: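 Quantitative HTS used FXR-UAS-bla HEK293T cells with 16 h compound incubation at 37 C. EC50 values came from concentration-response curves normalized to chenodeoxycholic acid.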

[6] = biological target: Glucocorticoid receptor (Homo sapiens) (UniProt P04150); assay: qHTS assay for small molecule agonists of glucocorticoid receptor signaling (AID 588532; active means well fitted curve in the direction sought with a large enough effect in the signal ratio, with a control signal flat; the % refers to the signal ratio); conditions: HeLa MMTV-bla, beta-lactamase ratio, agonist, 18 h; stronger effect = higher value; percent of dexamethasone control, DMSO zero
Sequence of Glucocorticoid receptor (Homo sapiens) (P04150 whole entry, looked up): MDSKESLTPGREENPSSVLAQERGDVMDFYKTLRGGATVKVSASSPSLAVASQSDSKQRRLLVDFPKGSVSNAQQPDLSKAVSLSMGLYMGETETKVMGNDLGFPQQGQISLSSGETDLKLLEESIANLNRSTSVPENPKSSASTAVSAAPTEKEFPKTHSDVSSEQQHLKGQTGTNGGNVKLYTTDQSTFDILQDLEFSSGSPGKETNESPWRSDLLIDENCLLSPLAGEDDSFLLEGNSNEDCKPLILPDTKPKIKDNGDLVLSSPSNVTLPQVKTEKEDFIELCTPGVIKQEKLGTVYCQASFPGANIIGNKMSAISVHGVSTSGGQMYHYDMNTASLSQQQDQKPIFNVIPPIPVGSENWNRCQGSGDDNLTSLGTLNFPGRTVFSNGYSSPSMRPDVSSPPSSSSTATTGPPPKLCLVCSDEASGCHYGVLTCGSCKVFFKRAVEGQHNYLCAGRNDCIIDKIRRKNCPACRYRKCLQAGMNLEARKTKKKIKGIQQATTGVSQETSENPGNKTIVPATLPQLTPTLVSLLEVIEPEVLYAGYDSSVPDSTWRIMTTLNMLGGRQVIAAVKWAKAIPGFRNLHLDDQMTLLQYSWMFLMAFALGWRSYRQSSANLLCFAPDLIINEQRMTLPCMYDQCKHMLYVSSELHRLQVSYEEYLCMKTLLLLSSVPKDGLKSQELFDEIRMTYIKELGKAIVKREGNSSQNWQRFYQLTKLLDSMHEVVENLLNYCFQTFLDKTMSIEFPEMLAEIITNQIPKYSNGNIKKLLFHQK
Outline: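 Stimulation of a glucocorticoid response element-driven beta-lactamase gene was measured in HeLa cells. Responses were scaled between DMSO basal and 0.1 uM dexamethasone, then fitted for half-maximal stimulation.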

[7] = biological target: Glucocorticoid receptor (Homo sapiens) (UniProt P04150); assay: qHTS assay for small molecule antagonists of glucocorticoid receptor signaling (AID 588533; active means well fitted inhibition curve with a large enough effect in the signal ratio, with a control signal flat, not every such curve was filed as active; the % refers to the signal ratio;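 further: cells stimulated with 2 nM dexamethasone as agonist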)
Outline: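 Antagonist-mode qHTS: compound titrations added to GRE-bla HeLa cells, then dexamethasone 2 nM final; 18 h, 37 C. CCF4 FRET fluorescence normalized to dexamethasone and DMSO; IC50 from Hill fit.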

[8] = biological target: Vitamin D3 receptor (Homo sapiens) (UniProt P11473); assay: qHTS assay for small molecule agonists of vitamin D receptor signaling (AID 588543; calls by dose curve)
Sequence of Vitamin D3 receptor (Homo sapiens) (P11473 whole entry, looked up): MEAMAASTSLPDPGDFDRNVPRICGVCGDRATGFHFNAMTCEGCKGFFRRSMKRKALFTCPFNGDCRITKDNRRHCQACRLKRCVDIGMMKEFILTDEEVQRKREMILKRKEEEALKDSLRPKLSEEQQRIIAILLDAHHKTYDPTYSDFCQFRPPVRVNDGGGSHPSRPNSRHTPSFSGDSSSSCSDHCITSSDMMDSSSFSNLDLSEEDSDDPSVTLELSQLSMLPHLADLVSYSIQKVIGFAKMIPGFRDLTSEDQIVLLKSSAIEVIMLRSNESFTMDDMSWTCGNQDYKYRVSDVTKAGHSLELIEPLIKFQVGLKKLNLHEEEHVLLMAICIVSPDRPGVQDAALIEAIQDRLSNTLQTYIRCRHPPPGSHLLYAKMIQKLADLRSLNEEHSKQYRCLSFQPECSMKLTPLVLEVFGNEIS
Outline: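 qHTS in agonist mode: compound titrations stimulate a VDR-driven β-lactamase reporter in HEK293T cells over 16 h at 37 °C. Response normalized to 50 nM 1α,25-dihydroxyvitamin D3 = 100%, DMSO = 0%; Hill fitting gives EC50 and maximal response.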

[9] = biological target: Retinoic acid receptor RXR-alpha (Homo sapiens) (UniProt P19793); assay: qHTS assay for small molecule antagonists of retinoid X receptor alpha signaling (AID 588546; active means well fitted inhibition curve with a large enough effect in the signal ratio, with a control signal flat, not every such curve was filed as active; the % refers to the signal ratio;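 further: cells stimulated with 9-cis-retinoic acid as agonist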); conditions: HEK293T RXRa-UAS-bla, beta-lactamase ratio, antagonist mode
Sequence of Retinoic acid receptor RXR-alpha (Homo sapiens) (P19793 whole entry, looked up): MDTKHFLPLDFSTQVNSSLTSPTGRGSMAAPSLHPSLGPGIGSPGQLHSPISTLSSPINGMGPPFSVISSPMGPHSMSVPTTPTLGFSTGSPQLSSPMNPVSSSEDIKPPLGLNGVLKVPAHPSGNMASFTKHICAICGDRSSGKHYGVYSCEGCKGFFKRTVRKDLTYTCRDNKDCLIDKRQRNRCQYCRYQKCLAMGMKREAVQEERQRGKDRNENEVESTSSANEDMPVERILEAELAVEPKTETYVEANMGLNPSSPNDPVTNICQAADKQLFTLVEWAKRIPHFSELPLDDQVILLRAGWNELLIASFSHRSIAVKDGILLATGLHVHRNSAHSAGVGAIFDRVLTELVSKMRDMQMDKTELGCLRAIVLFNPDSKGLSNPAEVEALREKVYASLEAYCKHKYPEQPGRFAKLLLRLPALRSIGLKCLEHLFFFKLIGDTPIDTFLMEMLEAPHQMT
Outline: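 Beta-lactamase reporter inhibition, read as CCF4 fluorescence ratio (ex 405, em 460/530 nm) after 2 h at RT. HEK293T UAS-bla cells, 2500/well, were stimulated with 9-cis-RA at 500 or 100 nM final alongside test compound for 18 h at 37 C.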

[10] = Cell Viability - LYMP2-002 (AID 977);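 further: compound exposure lasted 24 h at 37 °C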
Outline: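 In this qHTS viability screen, 2500 human lymphoblastoid cells per well receive compound for 24 hr at 37 C, and luciferase-based ATP luminescence gives the viability signal. Tetraoctylammonium bromide serves as positive control.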

[11] = biological target: Peroxisome proliferator-activated receptor delta (Homo sapiens) (UniProt Q03181); assay: qHTS assay for small molecule agonists of peroxisome proliferator-activated receptor delta signaling (AID 588534; calls by dose curve)
Sequence of Peroxisome proliferator-activated receptor delta (Homo sapiens) (Q03181 whole entry, looked up): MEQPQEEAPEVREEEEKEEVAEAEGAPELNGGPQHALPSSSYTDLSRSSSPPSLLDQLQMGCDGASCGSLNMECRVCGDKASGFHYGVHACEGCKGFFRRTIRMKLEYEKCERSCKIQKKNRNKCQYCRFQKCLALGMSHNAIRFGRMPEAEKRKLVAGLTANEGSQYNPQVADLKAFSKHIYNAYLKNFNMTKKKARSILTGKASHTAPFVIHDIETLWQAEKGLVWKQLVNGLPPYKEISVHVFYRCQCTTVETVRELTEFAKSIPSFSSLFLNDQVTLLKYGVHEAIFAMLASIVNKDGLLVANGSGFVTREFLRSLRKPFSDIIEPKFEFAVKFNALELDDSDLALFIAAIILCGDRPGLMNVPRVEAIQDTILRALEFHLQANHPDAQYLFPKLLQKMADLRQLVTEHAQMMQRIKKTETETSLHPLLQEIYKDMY
Outline: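 Agonist-mode qHTS; reporter cells, 5 hrs 37 C pre-incubation; compound titration, 18 hrs 37 C; CCF4 dye, 2 hrs RT; fluorescence read. EC50/efficacy via Hill fit.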

[12] = qHTS assay for small molecule activators of the nuclear factor-kappa B (NF-kB) signaling pathway (AID 651749; active means well fitted activation curve with a large enough effect in the signal ratio; the % refers to the signal ratio); conditions: NF-kB-bla ME-180 cells, beta-lactamase FRET ratio, 16 h; stronger effect = higher value
Outline: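 Human ME-180 cervical cells with an NF-kB-bla construct; compounds added via 23 nL pin transfer, DMSO as vehicle; incubation 16 hr. Reporter activity measured by FRET disruption.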

[13] = qHTS assay for small molecule antagonists of peroxisome proliferator-activated receptor delta signaling (AID 588535; active means well fitted inhibition curve with a large enough effect in the signal ratio, with a control signal flat, not every such curve was filed as active; the % refers to the signal ratio;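 on max response: cells co-treated with a PPAR-delta agonist as stimulator during compound exposure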); conditions: HEK293T PPARd-UAS-bla, beta-lactamase FRET ratio, 18 h; 460 nm channel
Outline: (§1)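 Inhibition of PPAR-delta response element-driven beta-lactamase expression is measured in HEK293T cells exposed to a compound titration series for 18 hrs at 37 C. Half-maximal inhibition comes from Hill equation fitting.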

[14] = biological target: Peroxisome proliferator-activated receptor delta (Homo sapiens) (UniProt Q03181); assay: as above
Outline: as §1

[15] = qHTS assay for small molecule agonists of the antioxidant response element (ARE) signaling pathway (AID 651741; active means well fitted activation curve with a large enough effect in the signal ratio; the % refers to the signal ratio)
Outline: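 Reporter: beta-lactamase under ARE, stably in HepG2. Exposure: 16 h, 37 C, compounds delivered in DMSO by pin tool after 5 h cell preincubation. Readout: FRET substrate fluorescence after 2 h at RT.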

[16] = biological target: Cytochrome P450 3A4 (Homo sapiens) (UniProt P08684); assay: qHTS Assay for Activators of Cytochrome P450 3A4 (AID 885); further: nearly all actives have a fitted effect of over 65% in size
Sequence of Cytochrome P450 3A4 (Homo sapiens) (P08684 whole entry, looked up): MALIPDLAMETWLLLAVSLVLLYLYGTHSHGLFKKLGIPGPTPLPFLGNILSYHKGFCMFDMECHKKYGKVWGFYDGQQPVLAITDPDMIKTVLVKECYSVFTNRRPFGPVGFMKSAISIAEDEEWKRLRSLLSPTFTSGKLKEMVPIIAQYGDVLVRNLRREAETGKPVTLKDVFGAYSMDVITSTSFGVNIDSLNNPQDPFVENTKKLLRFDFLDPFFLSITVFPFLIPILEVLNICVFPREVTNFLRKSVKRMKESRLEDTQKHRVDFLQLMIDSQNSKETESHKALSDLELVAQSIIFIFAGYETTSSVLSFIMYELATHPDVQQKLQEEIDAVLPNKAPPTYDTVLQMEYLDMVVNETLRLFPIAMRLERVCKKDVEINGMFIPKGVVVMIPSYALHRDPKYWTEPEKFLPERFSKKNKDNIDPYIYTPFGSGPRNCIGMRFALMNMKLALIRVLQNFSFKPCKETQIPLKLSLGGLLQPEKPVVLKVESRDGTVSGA
Outline: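 Using 20nM recombinant human CYP3A4 in potassium phosphate (200mM), substrate Luciferin-PPXE at 25uM, luminescent luciferin detection followed a 60-min RT NADPH reaction; data scaled to 57 uM ketoconazole.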

[17] = biological target: Peroxisome proliferator-activated receptor gamma (Homo sapiens) (UniProt P37231); assay: qHTS assay for small molecule antagonists of peroxisome proliferator-activated receptor gamma signaling (AID 588537; active means well fitted inhibition curve with a large enough effect in the signal ratio, with a control signal flat, not every such curve was filed as active; the % refers to the signal ratio;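 further: reporter cells co-stimulated with 50 nM rosiglitazone agonist during compound treatment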)
Sequence of Peroxisome proliferator-activated receptor gamma (Homo sapiens) (P37231 whole entry, looked up): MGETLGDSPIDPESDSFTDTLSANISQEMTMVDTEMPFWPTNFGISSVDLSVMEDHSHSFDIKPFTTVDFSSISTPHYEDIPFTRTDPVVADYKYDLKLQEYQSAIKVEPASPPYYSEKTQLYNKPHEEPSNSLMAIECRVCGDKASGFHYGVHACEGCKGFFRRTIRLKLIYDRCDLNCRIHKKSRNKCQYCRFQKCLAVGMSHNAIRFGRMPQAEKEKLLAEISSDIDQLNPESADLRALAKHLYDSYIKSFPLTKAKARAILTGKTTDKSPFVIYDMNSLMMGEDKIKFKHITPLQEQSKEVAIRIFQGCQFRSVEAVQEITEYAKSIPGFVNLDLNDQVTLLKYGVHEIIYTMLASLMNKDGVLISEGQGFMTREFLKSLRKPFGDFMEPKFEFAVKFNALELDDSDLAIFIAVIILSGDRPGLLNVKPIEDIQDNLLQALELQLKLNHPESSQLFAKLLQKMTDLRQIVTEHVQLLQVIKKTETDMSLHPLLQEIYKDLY
Outline: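 Compounds are tested as concentration series for inhibition of rosiglitazone-driven (50 nM) reporter expression in GeneBLAzer PPAR-gamma-UAS-bla HEK293 cells. After 16 h at 37 C, CCF4 substrate is added for 2 h at room temperature and blue/green fluorescence is measured.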

Compound	Potency [1]	Potency [2]	Potency [3]	Potency [4]	activation [5]	activation [6]	outcome [7]	outcome [8]	max response [9]	Potency [10]	outcome [11]	activation [12]	max response [13]	outcome [14]	Potency [15]	Potency [16]	Potency [17]
CCCBr	inactive	inactive	inactive	355 nM (active)	-1.67% (inactive)	-1.9% (inactive)	inactive	inactive	1.56% (inactive)								
BrC(Br)Br	inactive	inactive			-2.73% (inactive)	-1.59% (inactive)	inactive	inactive	20% (inactive)	inactive	inactive	0.744% (inactive)					
CC(=O)CCC(C)=O	inactive	inactive	inactive	inactive		-5.45% (inactive)	inactive	inactive	0.643% (inactive)	inactive	inactive	0.108% (inactive)	-12.7%	inactive	inactive		
Nc1ccc2ccccc2c1	inactive		inactive	inactive				inactive	-0.227% (inactive)	inactive						inactive	
CCOC(=O)CBr	inactive	inactive			0.321% (inactive)		inactive	inactive	-3.36% (inactive)	inactive	inactive	-0.133% (inactive)	-11.7%	inactive	inactive		
C=CC(=O)OC	inactive	inactive			1.11% (inactive)			inactive	-3.6% (inactive)	inactive	inactive	-0.11% (inactive)			inactive		inactive
CC12CC1(C)C(=O)N(c1cc(Cl)cc(Cl)c1)C2=O (stereo not given)	inactive	inactive				-1.15% (inactive) and -3.35% (inactive)	inactive	inactive	-13.5% (inactive)		inactive	-0.629% (inactive) and -1.26% (inactive)	-1.5% and 19.3%	inactive			inactive
Cc1ccc(OP(=O)(Oc2ccc(C)cc2)Oc2ccc(C)cc2)cc1	inactive	inactive				-0.0057% (inactive) and -10.3% (inactive)	inactive	inactive		inactive	inactive	-1% (inactive) and 2.01% (inactive)	2.39% and -12%	inactive		inactive	inactive
O=C(Cl)OCc1ccccc1		inactive	inactive	inactive		-1.41% (inactive)	inactive		-3.17% (inactive)	inactive		-0.156% (inactive)			inactive		
CCOP(=O)(OCC)OCC	inactive	inactive				4.27% (inactive) and 16.4% (inactive)	inactive		10.3% (inactive) and -4.1% (inactive)	inactive	inactive		8.93% and -1.46%	inactive	inactive		inactive
